The panel holds about 83,000 compounds, 20% with a hit somewhere; the sample as a whole holds those more often.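 96-well plates, one dose, 48 hours. Percent growth reported; active if below 10.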 A number with no mark means an inactive call. Activity calls are given as the source filed them.

Among the test systems are HCT-15 colon; HT29 colon; SNB-75 CNS; SNB-19 CNS; U251 CNS; PC-3 prostate; SK-MEL-5 melanoma; UACC-62 melanoma; LOX IMVI melanoma; SK-MEL-28 melanoma; SK-MEL-2 melanoma; EKVX NSCLC; SN12C renal; UO-31 renal; TK-10 renal; ACHN renal; CAKI-1 renal; A498 renal; MOLT-4 leukemia; CCRF-CEM leukemia.
Test in all cases: NCI-60 one-dose screen, 48 h (100 = growth as untreated, 0 = no growth, -100 = all killed)
Holding throughout (details): 10 µM unless noted

Consider `CCCCCCCCCCOC(=O)c1nn(C(C)=O)c2cc(C)c(C)cc12`, for which the growth is 98.8% in the assay on HCT-15 colon; 92.1% with HT29 colon; 115% in the assay with SNB-75 CNS; 105% in the assay with SNB-19 CNS; 93.3% in the assay on U251 CNS; 73.7% in the assay with PC-3 prostate. The growth with SK-MEL-5 melanoma was 99.5%; with UACC-62 melanoma, 93.3%; in the assay with LOX IMVI melanoma it was 87.9%; with SK-MEL-28 melanoma it was 109%; in the assay with SK-MEL-2 melanoma, 104%; in the assay on EKVX NSCLC it was 91.6%. In addition, the growth in the assay with SN12C renal is 102%; in the assay on UO-31 renal, 71.7%; in the assay on TK-10 renal it was 104%; in the assay with ACHN renal it was 97.1%; in the assay with CAKI-1 renal it was 88.8%; in the assay on A498 renal, 79.1%. Besides, the growth with MOLT-4 leukemia was 82.7%.

As for `CCN(CC)CCOc1ccc2c(-c3ccccc3)c(-c3ccc(OC)cc3)c(=O)oc2c1`, the growth in the assay with HCT-15 colon is 11.4%; in the assay on HT29 colon, 17%; in the assay on SNB-75 CNS, 82.6%; with SNB-19 CNS it was 69%; with U251 CNS, 44.4%; in the assay on PC-3 prostate it was 65.4%. The growth in the assay on SK-MEL-5 melanoma was 25.9%; in the assay on UACC-62 melanoma, -15% (active); in the assay with LOX IMVI melanoma it was 29.3%; with SK-MEL-28 melanoma, 43.1%; with SK-MEL-2 melanoma it was 51.6%; with EKVX NSCLC, 83.9%. Further, the growth in the assay on SN12C renal was 68.5%; in the assay on UO-31 renal it was 62.6%; with TK-10 renal it was 75.9%; in the assay with ACHN renal, 75.3%; with CAKI-1 renal it was 71.9%; in the assay on A498 renal, 70.2%. Moreover, in the assay on MOLT-4 leukemia, the growth was 35.4%.

On to `Oc1ccc(-c2nc3ccc4[nH]ncc4c3c3c2CCCC3)c(F)c1`, for which the growth is 15.8% in the assay on HCT-15 colon; 42.5% in the assay with HT29 colon; 17% in the assay on SNB-75 CNS; 60.5% with SNB-19 CNS; 38.3% in the assay on U251 CNS; 33.8% in the assay on PC-3 prostate. Besides, the growth was 3.31% (active) with SK-MEL-5 melanoma; 11.7% in the assay on UACC-62 melanoma; 27.8% in the assay on LOX IMVI melanoma; 17.5% in the assay with SK-MEL-28 melanoma; -13.3% (active) with SK-MEL-2 melanoma; 38.3% in the assay on EKVX NSCLC. The growth was 44.8% with SN12C renal; 17.5% in the assay with UO-31 renal; 29.2% with TK-10 renal; 11.9% in the assay with ACHN renal; 13% in the assay on CAKI-1 renal; 30.1% in the assay on A498 renal. The growth in the assay on CCRF-CEM leukemia is 12%; with MOLT-4 leukemia, 2.01% (active).

Regarding `CC(C)CCC[C@@H](C)[C@H]1CC[C@H]2[C@@H]3CC=C4c5sc(Nc6cc(C(F)(F)F)cc(C(F)(F)F)c6)nc5CC[C@]4(C)[C@H]3CC[C@]12C`, the growth was 101% in the assay on HCT-15 colon; 110% in the assay with HT29 colon; 95.5% with SNB-75 CNS; 98.6% in the assay with SNB-19 CNS; 96% in the assay with U251 CNS; 92.8% in the assay with PC-3 prostate. Further, the growth in the assay on SK-MEL-5 melanoma is 100%; in the assay with UACC-62 melanoma it was 94.5%; in the assay on LOX IMVI melanoma, 96.8%; with SK-MEL-28 melanoma, 113%; with SK-MEL-2 melanoma, 124%; with EKVX NSCLC it was 97%. In addition, the growth with SN12C renal was 92.3%; with UO-31 renal, 73.4%; in the assay with TK-10 renal it was 119%; in the assay on ACHN renal it was 106%; with CAKI-1 renal, 85.6%; in the assay on A498 renal it was 123%. Also, the growth in the assay with CCRF-CEM leukemia was 107%; with MOLT-4 leukemia, 103%.

As for `COc1ccc(Cl)cc1Nc1nc(C(F)(F)F)ccc1C(=O)N/N=C/c1ccc([N+](=O)[O-])cc1`, the growth is 3.38% (active) with HCT-15 colon; 2.62% (active) in the assay on HT29 colon; 29.5% in the assay on SNB-75 CNS; 22.9% in the assay on SNB-19 CNS; -27% (active) in the assay on U251 CNS; -5.64% (active) with PC-3 prostate. In addition, the growth in the assay with SK-MEL-5 melanoma is -17.7% (active); in the assay on UACC-62 melanoma, 17.3%; in the assay on LOX IMVI melanoma, -32.8% (active); in the assay with SK-MEL-28 melanoma, 22.8%; with SK-MEL-2 melanoma, -8.38% (active); in the assay with EKVX NSCLC, 0.805% (active). Moreover, the growth in the assay on SN12C renal is 5.05% (active); with UO-31 renal, -1.49% (active); in the assay on TK-10 renal it was 10.5%; in the assay on ACHN renal it was -9.86% (active); in the assay on CAKI-1 renal, 4.56% (active); in the assay on A498 renal it was 3.24% (active). Moreover, the results for the growth with CCRF-CEM leukemia and in the assay on MOLT-4 leukemia were 9.15% (active) and 2.93% (active), respectively.

Take `O=C1NC(=O)C(c2coc3cc(Br)ccc23)=C1c1c[nH]c2ccccc12`: the growth was 25% in the assay on HCT-15 colon; 20.6% with HT29 colon; -2.44% (active) in the assay with SNB-75 CNS; 58% with SNB-19 CNS; 29.6% in the assay with U251 CNS; 67.2% in the assay on PC-3 prostate. The growth in the assay on SK-MEL-5 melanoma was 80.7%; in the assay with UACC-62 melanoma, 35.6%; in the assay on LOX IMVI melanoma, 44%; with SK-MEL-28 melanoma, 71.5%; in the assay with SK-MEL-2 melanoma it was 34.1%; in the assay with EKVX NSCLC, 54%. The growth is 55% in the assay with SN12C renal; 58% in the assay on UO-31 renal; 80.8% in the assay on TK-10 renal; 71.3% with ACHN renal; 39.2% with CAKI-1 renal; 5.34% (active) with A498 renal. Also, the growth was 29.1% in the assay on CCRF-CEM leukemia and 26% with MOLT-4 leukemia.

With `CS(=O)(=O)Nc1cc(-c2ccc3ncnc(Nc4ccc5c(cnn5Cc5ccncc5)c4)c3c2)cnc1Cl`, the growth with HCT-15 colon was 92.3%; in the assay with HT29 colon, 64.8%; in the assay on SNB-75 CNS, 8.94% (active); in the assay with SNB-19 CNS, 60%; in the assay with U251 CNS it was 52.7%; with PC-3 prostate, 57.7%. In addition, the growth in the assay on SK-MEL-5 melanoma is 52.5%; in the assay with UACC-62 melanoma, 32.5%; with LOX IMVI melanoma, 22%; in the assay with SK-MEL-28 melanoma, 32.5%; with SK-MEL-2 melanoma, -0.132% (active); in the assay with EKVX NSCLC, 75.9%. Further, the growth was 54.7% in the assay on SN12C renal; 57.5% in the assay on UO-31 renal; 39.1% in the assay with TK-10 renal; 89.9% with ACHN renal; 40.7% in the assay on CAKI-1 renal; 2.83% (active) with A498 renal. The growth in the assay on MOLT-4 leukemia is 57.1%.

For the origin of these results see PubChem BioAssay (NCI).
